Several values for one entry are separate records, joined by “and”; a condition that tells them apart may be missing. Identical values can stand only once. ± gives the standard deviation of the averaged measurements.
Key:
Details in all cases: concentration: 10 µM; 24 h
HCC1569 [1] = experiment: cell number relative to DMSO (% of DMSO); higher = more cells (less growth inhibition / toxicity)
Summary of the method: (§1)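 HCC1569 and TDF cells were seeded at 800 per well in 384-well plates in RPMI with 10% FBS and treated with compounds at 10 µM for 24 h at 37 °C, in triplicate. After fixation in 3.7% formaldehyde, cells were stained with a rabbit anti-H1.0 antibody, an AlexaFluor 647 secondary and DAPI, and six fields per well were imaged at ×10. H1.0 nuclear intensity or cell number is given as percent of the plate control, using the median of replicates, with HCC1569 values smoothed for positional effects.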

TDF [2] = experiment: as above
Summary of the method: as §1

TDF [3] = experiment: H1.0 immunofluorescence intensity relative to DMSO (% of DMSO); higher = stronger H1.0 induction, active = 120 or more
Summary of the method: as §1

HCC1569 [4] = experiment: H1.0 immunofluorescence intensity relative to DMSO (% of DMSO); higher = stronger H1.0 induction, active = 140 or more
Summary of the method: as §1
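Wherever H1.0 immunofluorescence intensity relative to DMSO is given: TDF is a line of transformed human dermal fibroblasts of mesenchymal origin.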
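Wherever cell number relative to DMSO is given: TDF denotes transformed human dermal fibroblasts of mesenchymal origin.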

SMILES | cell number (HCC1569 [1]) | cell number (TDF [2]) | H1.0 immunofluorescence intensity (TDF [3]) | H1.0 immunofluorescence intensity (HCC1569 [4])
C[n+]1ccccc1CC(=O)c1ccc(Br)cc1.[I-] [2-[2-(4-bromophenyl)-2-oxoethyl]-1-methylpyridinium iodide] | 98.7 | 87.6 | 96.4 (inactive) | 97.5 (inactive)
Cl.NCc1c[nH]c(=S)n1[C@H]1CCc2c(F)cc(F)cc2C1 | 99.6 | 110 | 95.9 (inactive) | 111 (inactive)
O=C(O)c1ccccc1Nc1ccccc1 [N-Phenylanthranilic acid] | 102 | 104 | 100 (inactive) | 97.5 (inactive)
CC1OC(OC2C(Oc3cc(O)c4c(=O)cc(-c5ccc(O)cc5)oc4c3)OC(CO)C(O)C2O)C(O)C(O)C1O (stereo not given) [Rhoifolin] | 102 | 112 | 88.4 (inactive) | 89.9 (inactive)
CCOC(OCC)P(=O)(O)CCCNCc1ccc(Cl)c(Cl)c1 | 108 | 95.6 | 98.3 (inactive) | 102 (inactive)
C=CC[N+]1(C2CC3C4CCC5CC(O)C(N6CCOCC6)CC5(C)C4CCC3(C)C2OC(C)=O)CCCC1.[Br-] (stereo not given) [Rocuronium bromide] | 107 | 104 | 99.6 (inactive) | 99.4 (inactive)
COc1ccc(CNC(=O)Nc2ncc([N+](=O)[O-])s2)cc1 [GSK-3b Inhibitor VIII] | 91 | 106 | 96.6 (inactive) | 128 (inactive)
C=C[C@]1(C)C[C@@H](OC(=O)CO)[C@]2(C)[C@H](C)CC[C@]3(CCC(=O)[C@H]32)[C@@H](C)[C@@H]1O | 96.4 | 115 | 106 (inactive) | 95.9 (inactive)
COc1cc2oc(=O)ccc2cc1O [Isoscopoletine] | 105 | 92.4 | 102 (inactive) | 89.1 (inactive)
CCCCCC=CCC(O)C=CC=CCC=CCCCC(=O)O (stereo not given) | 105 and 98 | 95.5 and 90.4 | 92.5 (inactive) and 96.7 (inactive) | 98.4 (inactive) and 99.8 (inactive)
O=C(O)c1cc(N(Cc2ccccc2O)Cc2cc(O)ccc2O)ccc1O [Lavendustin A] | 105 | 89.4 | 108 (inactive) | 97.9 (inactive)
CCCCCCCCC=CCCCCCCCC(=O)O [9(E)-Octadecenoic acid] | 100 | 108 | 94.9 (inactive) | 101 (inactive)
NC(=O)c1ccccc1 [Benzamide] | 98.5 | 87.1 | 99.2 (inactive) | 107 (inactive)
NCCS(=O)(=O)O [Taurine] | 98.1 | 112 | 96.4 (inactive) | 98.7 (inactive)
CC(C)C(CO)Nc1nc(Nc2cccc(Cl)c2)c2ncn(C(C)C)c2n1 (stereo not given) [Purvalanol A] | 68.8 ± 4.3 | 61.8 ± 9.4 | 98.3 (inactive) | 129 (inactive)
CCCCCCCCCCCCCC=CC(O)C(CO)NCCCCCCCC (stereo not given) [C8 Ceramine] | 105 | 97 | 95.1 (inactive) | 121 (inactive)
Cc1cccc(Nc2cc(Cl)nc(SCC(=O)O)n2)c1C | 101 | 104 | 91.8 (inactive) | 97.6 (inactive)
NS(=O)(=O)c1ccc(S(=O)(=O)Nc2cccc3c(Cl)c[nH]c23)cc1 [N~1~-(3-chloro-1H-indol-7-yl)-1,4-benzenedisulfonamide] | 95.3 | 103 | 96.2 (inactive) | 107 (inactive)
Nc1nc(N)nc(-c2cc(Cl)ccc2Cl)n1 [Irsogladine] | 105 | 105 | 94.5 (inactive) | 107 (inactive)
CCCCCC(O)c1cccc(OCc2ccc3ccccc3n2)c1 (stereo not given) | 103 and 102 | 107 and 102 | 104 (inactive) and 91.2 (inactive) | 110 (inactive) and 101 (inactive)
CN(Cc1cnc2nc(N)nc(N)c2n1)c1ccc(C(=O)NC(CCC(=O)O)C(=O)O)cc1 (single isomer, unassigned; (-)) [(-)Amethopterin] | 96.4 | 96.2 | 106 (inactive) | 110 (inactive)
Cl.O=C(O)C1CCCN(CCC=C(c2ccccc2)c2ccccc2)C1 (stereo not given) | 97.9 | 92.7 | 98.1 (inactive) | 98.1 (inactive)
CC1CN(S(=O)(=O)c2cccc3cnccc23)CCN1.Cl.Cl (stereo not given) | 111 | 109 | 86.2 (inactive) | 81.1 (inactive)
CON=C(C(=O)NC1C(=O)N2C(C(=O)[O-])=C(C[N+]3(C)CCCC3)CSC12)c1csc(N)n1 (stereo not given) [Cefepime] | 99.6 | 97 | 91.1 (inactive) | 110 (inactive)
CCCCCCCCCCCCCCCCCCc1ccc(C(=O)/C=C/C(=O)O)cc1 [(2E)-4-(4-octadecylphenyl)-4-oxo-2-butenoic acid] | 100 | 105 | 97.6 (inactive) | 107 (inactive)
